Results published in PubChem BioAssay (NCI).
Compounds without any hit were thinned out: in the full panel of roughly 79,000, 15% have a hit. Rule as the data show it: active = growth inhibition above about 70%; inactive = the rest.

How the values were obtained:
[1] = NCI Yeast Anticancer Drug Screen. Data for the rad50 strain (AID 155);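 also: 0% = growth of vehicle-only cultures of the same strain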; conditions: S. cerevisiae rad50 strain growth inhibition; at 50.0 µM; active compounds read high
Procedure, shortened: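 Vehicle-treated cultures provide the reference for the growth inhibition reported for compound-exposed, repair-deficient yeast.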

[2] = NCI Yeast Anticancer Drug Screen. Data for the mec2-1 strain (AID 157); conditions: S. cerevisiae mec2-1 strain, at 50.0 µM, active compounds read high
Procedure, shortened: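 Readout is yeast growth inhibition, normalised to vehicle-treated controls, in the mec2-1 strain exposed to compound.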

[3] = NCI Yeast Anticancer Drug Screen. Data for the sgs1 mgt1 strain (AID 161);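 also: 0% = growth of cultures given vehicle only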; conditions: S. cerevisiae sgs1 mgt1 strain, at 50.0 µM, active compounds read high
Procedure, shortened: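 This yeast growth screen uses a strain with defined DNA-repair lesions; compound-treated growth is compared with vehicle-treated growth.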

[4] = NCI Yeast Anticancer Drug Screen. Data for the cln2 rad14 strain (AID 165);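 also: 0% = growth equal to vehicle treated cultures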; conditions: S. cerevisiae cln2 rad14 strain, at 50.0 µM, active compounds read high
Procedure, shortened: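 Relative to vehicle controls, growth inhibition of compound-treated cln2 rad14 yeast was recorded.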

[5] = NCI Yeast Anticancer Drug Screen. Data for the bub3 strain (AID 167); conditions: S. cerevisiae bub3 mutant strain, at 50.0 µM, active compounds read high
Procedure, shortened: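 Mutant yeast screening strain plus compound; vehicle-treated cultures serve as the 0% inhibition reference.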

[6] = NCI Yeast Anticancer Drug Screen. Data for the mlh1 rad18 strain (AID 175); conditions: S. cerevisiae mlh1 rad18 strain growth inhibition; at 50.0 µM; active compounds read high
Procedure, shortened: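 Test agents were incubated with a yeast strain of defined genotype (DNA damage repair defect). Inhibition of growth was derived by comparison with vehicle-exposed cultures.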

Measured: growth inhibition

CCCC(CN1CCCCC1)C(OC(=O)c1ccc(N)cc1)C(F)(F)F (stereo unspecified)
inactive: [1] -14.2% | [2] -13.7% | [3] 24.1% | [4] -30.8% | [5] 67.5% | [6] 22.4%

CCC(=O)Nc1cccc(OC(=O)NC2CCCCC2)c1
inactive: [1] 1.35% | [2] 13.1% | [3] 16.2% | [4] 1.3% | [5] 20.2% | [6] 11.1%

CN(C)Cc1cc(C(=O)/C=C/c2c(F)cccc2Cl)cc(CN(C)C)c1O
inactive: [1] 1.7% | [2] 21.4% | [3] 2.35% | [4] 1.05% | [5] -13.8% | [6] 7.35%

OCc1c(-c2ccccc2)oc(-c2ccccc2)c1CN1CCOCC1
inactive: [1] 11.9% | [2] -0.95% | [3] 6.55% | [4] -11.9% | [5] 12% | [6] 9.2%

CC(OC(C)C(N)=O)C(N)=O (stereo unspecified)
inactive: [1] -0.05% | [2] 0.55% | [3] -5.8% | [4] -3.05% | [5] 4.9% | [6] -1.15%

CCS(=O)(=O)c1ccc(NC(=O)OCc2ccccc2)cc1
inactive: [1] 12.1% | [2] 23.4% | [3] 22.4% | [4] -4.4% | [5] 25.5% | [6] -2.4%

COc1c(C=O)c2c(c(OC)c1OC)-c1ccc(OC)c(=O)cc1[C@@H](NC(C)=O)CC2
inactive: [1] 12.5% | [2] -9.6% | [3] -0.25% | [4] 7.15% | [5] 2.9% | [6] -0.95%

c1ccc2c(c1)CCC2
inactive: [1] 12.1% | [2] -10.2% | [3] -23.1% | [4] 1.55% | [5] -18.1% | [6] -6.6%

COC(=O)c1cc2c(cc1N=Cc1ccccc1Cl)OCO2
inactive: [1] 0.45% | [2] 4.3% | [3] 12.1% | [4] -1.65% | [5] -0.85% | [6] 6.35%

Nc1ccc(C(=O)O)cc1O
inactive: [1] 13.7% | [2] 14.2% | [3] 13.9% | [4] 20.4% | [5] 9.65% | [6] -7%

CCOC(=O)N[C@@H]1C(CC(=O)OC)O[C@H]2OC(C)(C)O[C@H]21 (stereo partly specified)
inactive: [1] 18.1% | [2] -7.2% | [3] 10.4% | [4] 7.4% | [5] -9.55% | [6] 6.25%

CCC(=O)NC1CCCCC1
inactive: [1] 8.6% | [2] 3.5% | [3] 19.2% | [4] -15.3% | [5] -13.9% | [6] 1.4%

CC1CCCCN1C(CC(=O)c1ccccc1)C(=O)c1ccccc1 (stereo unspecified)
inactive: [1] 21.4% | [2] 24.1% | [3] 8.55% | [4] 17.1% | [5] 18.4% | [6] 38.7%

CC(/C=C/c1ccccc1)=N\NC(=O)c1ccccc1
inactive: [1] 44.8% | [2] 5.3% | [3] -5.4% | [4] 4.3% | [5] -15.1% | [6] -47.1%

COc1ccc(-c2c(C#N)c(-c3ccccc3)n(NS(=O)(=O)c3ccccc3)c(=O)c2C#N)cc1
inactive: [1] -0.05% | [2] 40.7% | [3] 30.4% | [4] 8.45% | [5] 32.6% | [6] 42.1%

Oc1c(Cl)cc(Cl)cc1/C=N/c1nc(-c2ccc(Cl)cc2)cs1
inactive: [1] 52.1% | [2] 26.1% | [3] 61.3% | [4] 28.1% | [5] 38.8% | [6] 35%

S=C(Cl)Sc1ccc(-c2ccc(SC(=S)Cl)cc2)cc1
inactive: [1] 2.7% | [2] -2.5% | [3] -10.4% | [4] -5.6% | [5] 6.1% | [6] -7.9%

C[N+](C)(C)CCOC(=O)/C=C/c1cnc[nH]1
inactive: [1] 9.7% | [2] 10.9% | [3] 37.7% | [4] 23.6% | [5] 6.4% | [6] 16.1%

Cc1cc(/C=N/N2CCN(/N=C/c3cc(C)n(-c4ccccc4)c3C)CC2)c(C)n1-c1ccccc1
inactive: [1] 2.5% | [2] -9.15% | [3] -2.7% | [4] -27.9% | [5] -2.95% | [6] -13.6%

O=C1CSC(/C(=C\c2ccc(Cl)cc2)c2nc3ccccc3[nH]2)=N1
inactive: [1] 11.3% | [2] 11.2% | [3] -4.15% | [4] 11.7% | [5] 12.2% | [6] 4.3%

CC(=O)N(c1ccccn1)c1ccccn1
inactive: [1] -15.3% | [2] -10.2% | [3] -19.9% | [4] -54.5% | [5] 0.5% | [6] -31.2%

O=C1OC(Cc2ccccc2)=N/C1=C/c1ccccc1
inactive: [1] 9.05% | [2] 0.8% | [3] 1.15% | [4] -9% | [5] 2.7% | [6] 4.55%

Cc1nn(C(=O)Cc2ccccc2)c2c1C(c1ccc(O)cc1O)SC(N)=N2 (stereo unspecified)
inactive: [1] -38.9% | [2] -23.1% | [3] -35.5% | [4] 0.8% | [5] -15.6% | [6] -36.5%

Cc1ccc(-c2c3c(n(C4OC(CO)C(O)C(O)C4O)c(=S)c2C#N)CC(C)(C)CC3=O)cc1 (stereo unspecified)
inactive: [1] 23.5% | [2] 13.7% | [3] -4.45% | [4] -8.95% | [5] 9.15% | [6] 11.8%

O=C(N/C(=C\c1ccccc1)C1Nc2ccccc2C(=O)O1)c1ccccc1 (stereo unspecified)
inactive: [1] -6.8% | [2] 2.95% | [3] -19.6% | [4] -17.2% | [5] -8.95% | [6] -24.7%

COC(=O)c1nc2c(n(C)/c1=N/C(=O)Nc1ccccc1)CCCC2
inactive: [1] 61.5% | [2] -2.9% | [3] 4.25% | [4] -7.65% | [5] 4.65% | [6] -50.6%

Clc1ccc(CCn2ccc3ccccc32)c(Cl)c1
inactive: [1] -12.6% | [2] -10% | [3] 0.05% | [4] 7.2% | [5] 16.9% | [6] 4.35%

O=c1[nH]c(=S)[nH]c2c1CCC2
inactive: [1] 6% | [2] 25.4% | [3] 44.2% | [4] 21.4% | [5] 35.2% | [6] 24.1%

O=C(O)COc1cccc(O)c1
inactive: [1] -26.4% | [2] -24.2% | [3] -39.6% | [4] -13.1% | [5] -27.9% | [6] -20.1%

Cc1c2c(c(C)c3c1C(=O)c1cc4c(cc1C3=O)OCO4)OC(C)O2
inactive: [1] -10.5% | [2] -15.5% | [3] -18.6% | [4] -28.4% | [5] -47.7% | [6] -18.6%

COc1cc(C(c2ccc3c(c2)OCO3)N2C(=O)CCC2C(=O)O)cc(OC)c1OC (stereo unspecified)
inactive: [1] -14.1% | [2] -15.6% | [3] -18.8% | [4] -11.7% | [5] -7.8% | [6] -10.2%

COc1ccc(NC(=O)CC(=O)N2N=C(N(CCC#N)c3ccc(Cl)cc3)CC2c2ccccc2)cc1 (stereo unspecified)
inactive: [1] 16.5% | [2] -17% | [3] -1.55% | [4] 7.5% | [5] 2.05% | [6] -6.05%

CCc1ccc(S(N)(=O)=O)cc1
inactive: [1] 11.1% | [2] -4.1% | [3] -16.3% | [4] -24.6% | [5] -7% | [6] -168%

Nc1nc(N)c2nn(-c3ccc(C(=O)O)cc3)nc2n1
inactive: [1] -13.6% | [2] 7.85% | [3] -5.15% | [4] -16.9% | [5] -11.2% | [6] 6.05%

CCOC(=O)Oc1ccc(C(=O)Oc2ccccc2)cc1OC
inactive: [1] 18.1% | [2] 4.1% | [3] 12.9% | [4] -48.8% | [5] 42.1% | [6] 10%

Cc1cc2c(=O)[nH]c(=S)[nH]c2cn1
inactive: [1] 8% | [2] 7% | [3] -11.4% | [4] -0.35% | [5] 6.8% | [6] -3.6%

O=[N+]([O-])c1cc2c(cc1Br)C1C(C3C2C2(Cl)C(Cl)=C(Cl)C3(Cl)C2(Cl)Cl)C2(Cl)C(Cl)=C(Cl)C1(Cl)C2(Cl)Cl (stereo unspecified)
inactive: [1] 31.7% | [2] 5.4% | [3] 24.6% | [4] 11.8% | [5] 11.2% | [6] 8.1%

O=C1CCSC(=S)N1c1ccc(F)cc1
inactive: [1] 7.15% | [2] -1.4% | [3] 2.2% | [4] -32.5% | [5] -22.9% | [6] 6.2%

COC(C(=O)CN(C)C)(c1ccccc1)c1ccccc1
inactive: [1] 4% | [2] -11.1% | [3] -1.85% | [4] 6.45% | [5] -26.8% | [6] 23.5%

CCN1C(=O)/C(=C\c2coc3ccccc3c2=O)SC1=S
inactive: [1] -2.6% | [2] -34.7% | [3] 0.2% | [4] 0.5% | [5] -23.7% | [6] -0.2%

O=C(O)CCC(NC(=O)CCC(NC(=O)OCc1ccccc1)C(=O)OCc1ccccc1)C(=O)OCc1ccccc1 (stereo unspecified)
inactive: [1] -13.1% | [2] -31.5% | [3] -10.6% | [4] 9.2% | [5] 5.4% | [6] -10.8%
